Whole data set: some 110,000 compounds, median “z-score” near -0.1, cut for the highest 2% near 2. The sample holds the highest values, similar compounds and a random draw of the others, so the mix is not that of the screen. Active and inactive are the calls of the source.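 Rule for the calls: active = z-score in the third read window above 3 or below -3; inactive = the rest.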

For the assay, the target named is Metabotropic glutamate receptor 8 (Rattus norvegicus) (UniProt P70579). The experiment in a line: mGluR8 Gi/Go-coupled signaling modulation – cell-based, rat, thallium flux, HTS, primary screen (AID 488969). The note with it: HEK293 rat mGluR8, GIRK (G protein-gated inwardly rectifying potassium channel) thallium flux, FluoZin2; at 10 µM; stronger effect = higher value; submaximal glutamate (EC20) added with thallium.
Chain of Metabotropic glutamate receptor 8 (Rattus norvegicus) (P70579 whole entry, looked up): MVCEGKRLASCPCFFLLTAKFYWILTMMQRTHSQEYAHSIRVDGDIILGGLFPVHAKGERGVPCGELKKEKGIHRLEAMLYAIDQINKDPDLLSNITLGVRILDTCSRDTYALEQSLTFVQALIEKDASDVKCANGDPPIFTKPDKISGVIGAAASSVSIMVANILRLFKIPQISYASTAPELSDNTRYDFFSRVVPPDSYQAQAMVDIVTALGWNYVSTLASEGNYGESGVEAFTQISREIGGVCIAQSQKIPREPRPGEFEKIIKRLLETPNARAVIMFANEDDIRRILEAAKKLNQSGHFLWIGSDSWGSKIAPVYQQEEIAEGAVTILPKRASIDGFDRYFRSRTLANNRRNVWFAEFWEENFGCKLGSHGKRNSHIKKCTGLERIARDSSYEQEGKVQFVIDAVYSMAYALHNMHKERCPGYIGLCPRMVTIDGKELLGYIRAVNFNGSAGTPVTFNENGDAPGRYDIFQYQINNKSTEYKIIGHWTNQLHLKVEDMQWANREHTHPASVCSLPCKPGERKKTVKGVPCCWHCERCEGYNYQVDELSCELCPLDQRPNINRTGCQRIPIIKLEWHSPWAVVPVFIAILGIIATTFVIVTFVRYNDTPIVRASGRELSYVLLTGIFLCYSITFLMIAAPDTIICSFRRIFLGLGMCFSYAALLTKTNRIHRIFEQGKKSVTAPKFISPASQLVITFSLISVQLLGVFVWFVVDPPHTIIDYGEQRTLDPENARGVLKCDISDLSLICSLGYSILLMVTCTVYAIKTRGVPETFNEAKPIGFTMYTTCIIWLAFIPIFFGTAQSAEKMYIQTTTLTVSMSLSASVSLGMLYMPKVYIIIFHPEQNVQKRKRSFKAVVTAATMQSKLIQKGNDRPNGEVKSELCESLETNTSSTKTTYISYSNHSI
On to `CN(C)CCNS(=O)(=O)c1ccc(Cl)cc1`, for which the z-score is 1.34.
The same measure for `CSc1ccc(/C=c2\s/c(=C\C(=O)C(C)(C)C)n(CC(=O)NCCC3=CCCCC3)c2=O)cc1`: -0.0802; for `CCCc1cc(=O)[nH]c(SCC(=O)N(Cc2ccccc2)C(C)C)n1`: -0.715; for `Cc1cccc(-n2c(O)c(/C=N/NC(=O)c3ccccc3Cl)c3ccccc3c2=O)n1`: 5.65 (active).
In turn, `COc1nc(N/N=C/c2cc3c(cc2Br)OCO3)nc(N2CCOCC2)n1` yielded a z-score of -0.297.
The same measure for `Cc1ccc(CSc2ncnc3c2cnn3Cc2ccccc2)cc1`: -0.449; for `CCOC(=O)C1C(=O)C=C(c2ccc(NS(C)(=O)=O)cc2)CC1c1ccco1` (stereo not given): 2.57; for `O/N=C/c1cc(Br)ccc1OCc1ccc(F)cc1`: -0.142.
The same measure for `CCOC(=O)N1CCN(C(=O)CCCn2c(=S)[nH]c3ccccc3c2=O)CC1`: -0.357; for `S=c1[nH]nc(-c2ccc3ccccc3n2)o1`: -0.153; for `CC(C)(C)NC(=O)C(c1ccncc1)N(C(=O)Cn1nnc(-c2cccs2)n1)C1CCCCC1` (stereo not given): -0.081.
For the compound `Cc1ccccc1NC(=O)COC(=O)/C=C/c1cn(-c2ccccc2)nc1-c1cccnc1`, the z-score was -0.0968.
As for `CC(CN(C)Cc1ccccc1)OC(=O)c1ccccc1F` (stereo not given), the z-score is 0.00558.
The same measure for `CC(C)NC(=S)NC(=O)c1ccc(Cl)cc1Cl`: 13.8 (active); for `CCN(CC)S(=O)(=O)c1cc(NC(=O)COC(=O)c2sc3ccccc3c2Cl)ccc1C`: -0.0136.
The same measure for `Cc1ccccc1CSCC(=O)c1c(N)n(C)c(=O)n(C)c1=O`: -0.253; for `Cc1[nH]n(-c2ccc(F)cc2)c(=O)c1/C=N/c1sc2c(c1C#N)CCCC2`: 13 (active).
The same measure for `Cn1c(SCC(=O)NCc2ccc3c(c2)OCO3)nnc1-c1c[nH]c2ccccc12`: -0.821.
Take `CC(O)CN(C)CC/C=C1/c2ccccc2CSc2ccccc21` (stereo not given): the z-score is 0.694.
The same measure for `FC(F)(F)c1cccc(NC(=S)NC2CCCC2)c1`: 1.26.
The same measure for `CC1CCCCC1NC(=O)Cn1nnc(-c2ccc(Cl)cc2)n1` (stereo not given): 0.119.
The same measure for `COC(=O)c1ccccc1NC(=S)NC(=O)c1cccc2ccccc12`: 0.972; for `CC(=O)N=C1SC2CS(=O)(=O)CC2N1c1ccc(-c2nc3ccc(C)cc3s2)cc1` (stereo not given): 0.0589; for `CCn1c(SCC(=O)NC2CCCCC2C)nnc1-c1ccc(OC)cc1` (stereo not given): 0.074.
`Cc1ccccc1C(=O)NNC(=O)Cc1ccccc1` returned a z-score of -0.146.
The same measure for `Nc1nc2n(n1)C(c1cccs1)CC(c1ccccc1)N2` (stereo not given): -0.0568.
The same measure for `C=CCn1c(-c2ccccc2)c[nH]c1=S`: 0.229; for `CCOc1ccc(NC(=O)CC2C(=O)N(C)C(=S)N2CCCc2ccccc2)cc1` (stereo not given): 0.36.
The same measure for `Cc1noc(/C=C/N(C)C)c1S(=O)(=O)N1CCCC(C(=O)NC2CCCCC2)C1` (stereo not given): -0.19.
Consider `c1ccc(COc2ccc(OCCCCN3CCCCC3)cc2)cc1`, for which the z-score turned out to be 2.79.

Values taken from PubChem BioAssay AID488969 (Vanderbilt High Throughput Screening Facility, 2010).
